Many of the other results were omitted from the sample, so hits are more common in it than they were.
miR-122 inh: activators of miR-122 sensor in Huh7 cells; Huh7 psiCHECK-miR122 Renilla luciferase sensor, 48 h; activation, % at 12.5 µM; hit rate 0.14% among 340,000; AID 623901;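 active = mean activation of 30% or more, with every replicate also reaching 30%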;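 also: 0% = median of neutral control wells and 100% = median of positive control wells; higher luciferase signal means stronger suppression of miR-122 activity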
* marks the source's active call; other numbers are inactive results.

For CCCNC(=O)N(C)C[C@H]1Oc2cc(C#CCOC)ccc2S(=O)(=O)N([C@@H](C)CO)C[C@H]1C the results were miR-122 inh -10.
`C[C@@H]1CN([C@@H](C)CO)S(=O)(=O)c2ccc(C#C[C@@H](C)O)cc2O[C@@H]1CN(C)Cc1cncnc1` gave miR-122 inh 9.
For COCC(=O)Nc1ccc2c(c1)C(=O)N(C)[C@H]1CC[C@@H](CC(=O)O)O[C@H]1CO2 the results were miR-122 inh -262.
For C[C@H](O)C#Cc1ccc2c(c1)O[C@@H](CN(C)Cc1ccc(-c3ccccc3)cc1)[C@@H](C)CN([C@@H](C)CO)S2(=O)=O the results were miR-122 inh 38*.
For Cc1c(Cl)sn(-c2ccc(Cl)cc2)c1=O the results were miR-122 inh 70*.
`C[C@H](CO)N1C[C@H](C)[C@H](CN(C)Cc2ccc(C(=O)Nc3ccccc3N)cc2)Oc2ccc(NS(=O)(=O)c3ccc(F)cc3)cc2CC1=O` gave miR-122 inh -162.
`CCC(=O)N1[C@H](CO)[C@H](c2ccccc2)[C@@H]1CN(CC)C(=O)c1ccccc1` gave miR-122 inh 36*.
`C[C@@H]1CN([C@H](C)CO)C(=O)c2cc(C#C[C@@H](C)O)cnc2O[C@@H]1CN(C)C(=O)CN(C)C` gave miR-122 inh 0.
Cc1ccc(-c2cnc3c(c2)C(=O)N([C@@H](C)CO)C[C@H](C)[C@H](CN(C)Cc2ccccc2F)O3)cc1 was read as miR-122 inh 0.
For C[C@@H]1CN([C@H](C)CO)C(=O)c2cc(/C=C/c3ccccc3)cnc2O[C@H]1CN(C)Cc1ccccc1F the results were miR-122 inh -31.
Screening CCCNC(=O)Nc1ccc2c(c1)C(=O)N(C)[C@@H]1CC[C@H](CC(=O)NCC3CCCCC3)O[C@H]1CO2 returned miR-122 inh 33*.
`C[C@@H]1CN([C@H](C)CO)C(=O)c2cc(-c3cccc(C#N)c3)cnc2O[C@H]1CN(C)Cc1ccccc1` gave miR-122 inh -3.
`C[C@H]1CN([C@@H](C)CO)C(=O)c2cccc(NC(=O)c3ccncc3)c2O[C@@H]1CN(C)Cc1ccc(C(F)(F)F)cc1` gave miR-122 inh -108.
C[C@@H]1CN([C@@H](C)CO)S(=O)(=O)c2ccc(-c3cccc(C(=O)N(C)C)c3)cc2O[C@H]1CN(C)C(=O)Nc1ccccc1 was read as miR-122 inh -7.
Cc1cc(C)cc(NS(=O)(=O)c2ccc(NC(=S)NC(=O)c3cccs3)cc2)c1 was read as miR-122 inh -133.
For Cc1ccc(C)c(CSc2nnc(-c3cccnc3)o2)c1 the results were miR-122 inh -356.
For C[C@@H]1CN([C@H](C)CO)C(=O)c2cc(N(C)C)ccc2O[C@@H]1CN(C)Cc1ccc(C(=O)Nc2ccccc2N)cc1 the results were miR-122 inh -220.
COCC(=O)Nc1ccc2c(c1)C(=O)N(C)[C@@H]1CC[C@@H](CC(=O)NC3Cc4ccccc4C3)O[C@@H]1CO2 was read as miR-122 inh 37*.
For C[C@H]1CN([C@@H](C)CO)C(=O)c2cc(C#CCc3ccccc3)cnc2O[C@@H]1CN(C)Cc1ccccn1 the results were miR-122 inh 1.
For C[C@H](CO)N1C[C@H](C)[C@@H](CN(C)Cc2ccc(Oc3ccccc3)cc2)Oc2ncc(-c3cccnc3)cc2C1=O the results were miR-122 inh 0.
C[C@H]1CN([C@@H](C)CO)C(=O)c2cc(-c3ccccc3)cnc2O[C@H]1CN(C)C(=O)c1cccnc1 was read as miR-122 inh 0.
COc1ccc(C#Cc2ccc3c(c2)O[C@@H](CN(C)C(=O)NC2CCCCC2)[C@H](C)CN([C@H](C)CO)S3(=O)=O)cc1 was read as miR-122 inh -23.
`C/C=C/c1cnc2c(c1)C(=O)N([C@H](C)CO)C[C@@H](C)[C@@H](CN(C)S(=O)(=O)c1ccc(C)cc1)O2` gave miR-122 inh 4.
For CO[C@@H]1CN(C)C(=O)c2cc(NC(C)=O)ccc2OC[C@@H](C)N(C(=O)CN(C)C)C[C@@H]1C the results were miR-122 inh 0.
Screening CN(Cc1ccccc1)S(=O)(=O)c1ccc(NC(=S)NC(=O)C2CCCC2)cc1 returned miR-122 inh -124.
For CC(=O)N(C)C[C@H]1Oc2cc(/C=C/c3ccccc3)ccc2S(=O)(=O)N([C@H](C)CO)C[C@@H]1C the results were miR-122 inh 6.
For CCCCN(CCCC)C(=O)CN(C)S(=O)(=O)c1ccc2c(c1)n(C)c(=O)c(=O)n2C the results were miR-122 inh 50*.
For C[C@H]1CN([C@@H](C)CO)C(=O)c2cc(C#CC3(O)CCCC3)cnc2O[C@@H]1CN(C)C(=O)CN(C)C the results were miR-122 inh 4.
For CN(C)S(=O)(=O)c1cccc(NC(=S)N/N=C/c2ccc(O)c(O)c2O)c1 the results were miR-122 inh 70*.
C[C@@H]1CN([C@@H](C)CO)C(=O)c2cc(/C=C/c3ccccc3)cnc2O[C@H]1CN(C)C(=O)C1CCOCC1 was read as miR-122 inh -3.
`C[C@H](CO)N1C[C@H](C)[C@H](CN(C)Cc2cncnc2)Oc2cc(C#C[C@@H](C)O)ccc2S1(=O)=O` gave miR-122 inh 3.
For COc1ccccc1C#Cc1ccc2c(c1)O[C@@H](CN(C)Cc1cncnc1)[C@@H](C)CN([C@@H](C)CO)S2(=O)=O the results were miR-122 inh 4.
For C[C@H](CO)N1C[C@H](C)[C@H](CN(C)Cc2ccc(C(=O)Nc3ccccc3N)cc2)Oc2ccc(NS(=O)(=O)c3cccs3)cc2CC1=O the results were miR-122 inh -104.

Compound activity as filed in PubChem BioAssay.
